From PubChem
This excerpt belongs to a sample that is enriched for hits.
Methyltransferases – Primary Screen for Target Class Profiling of Small Molecule Inhibitors of Methyltransferases. purified enzyme, MTase-Glo SAH luminescence; active compounds read low. calls only at 40 µM. 3.9% of 25,000 active; call rule not given here
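Each enzyme was reacted with SAM and its substrate, with compounds tested once at 40 uM; SAH formed was read by MTase-Glo luminescence.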
Starred values were filed as active, the others as inactive; i = inactive; + = active, no number; ! = not active in a repeat. % is scaled to controls: 0 for no effect and ±100 for the full control effect.

SMILES | Methyltransferases
CCCN1C(=O)c2cc3occc3n2CC1(C)C(=O)NC1CCCCC1 (configuration not stated) | i
CC1(C(=O)NC2CCCCC2)Cn2c(cc3sccc32)C(=O)N1Cc1ccco1 (configuration not stated) | i
O=C(/C=C/c1ccc(O)cc1)OC[C@H]1O[C@H](O[C@@]2(CO)O[C@@H](CO)[C@H](O)[C@H]2O)[C@H](O)[C@@H](O)[C@@H]1O | i
COc1cccc(Cn2nc3n(Cc4ccc(C)cc4)c(=O)c4ccc(C(=O)NC(C)C)cc4n3c2=O)c1 | i
CCCN1C(=O)c2c(C(=O)NCc3cccc(C)c3)ncn2CC1(C)C(=O)NCCC(C)C (configuration not stated) | i
CCCn1c(=O)c2ccccc2n2c(SCC(=O)Nc3ccc4c(c3)OCCO4)nnc12 | i
CC1(C(=O)NC2CCCCCC2)Cn2c(cc3sccc32)C(=O)N1CCc1ccc(Cl)cc1 (configuration not stated) | i
CCCn1c(=O)c2ccc(C(=O)NC3CCCC3)cc2n2c(SCC(=O)c3ccc(OC)cc3)nnc12 | i
COc1ccccc1CNC(=O)C1(C)Cn2nc(-c3ccccc3)cc2C(=O)N1c1ccc(C)cc1 (configuration not stated) | i
CCC(=O)Nc1cccc(Oc2nc(Nc3ccc(N4CCN(C)CC4)cc3OC)ncc2Cl)c1 | i
CCCCN1C(=O)c2cc(C(=O)Nc3ccc(OCC)cc3)nn2CC1(C)C(=O)NC1CCCC1 (configuration not stated) | i
CC1CCN(C(=O)c2cc3n(n2)CC(C)(C(=O)NCc2ccccc2)N(C)C3=O)CC1 (configuration not stated) | i
CCCn1c(=O)c2cc(F)ccc2n2c(SCC(=O)Nc3ccc4c(c3)OCCO4)nnc12 | i
N[C@@H](Cc1cc(I)c(Oc2cc(I)c(O)c(I)c2)c(I)c1)C(=O)O | +
COc1ccc2cc3n(c2c1)CC(C)(C(=O)NCC1CCCO1)N(Cc1ccc(F)cc1)C3=O (configuration not stated) | i
COc1ccccc1CNC(=O)C1(C)Cn2nc(-c3ccccc3)cc2C(=O)N1Cc1ccccc1OC (configuration not stated) | i
COc1c2c(c(C)c3c1C(=O)OC3)OC1(C)CC(O)C34OC(OC)(OC3(C)C)C(O)CC4(C)C1C2 (configuration not stated) | i
COc1ccc2c(c1)CCC1C2CC[C@@]2(C)C1CC[C@@H]2NCCCCCCN1C(=O)CCC1=O (some centres not stated) | i
COc1ccc(-c2cc3n(n2)CC(C)(C(=O)NCc2ccccc2)N(Cc2cccc(OC)c2OC)C3=O)cc1 (configuration not stated) | i
Cc1ccccc1CCNC(=O)Cn1ccc2cc(S(=O)(=O)N3CCCCC3)ccc21 | i
CCOCCCNC(=O)CCc1nnc2n(CCc3ccccc3)c(=O)c3ccccc3n12 | i
CCC(C)NC(=O)c1ccc2c(=O)n(C)c3nn(Cc4ccc(C)cc4)c(=O)n3c2c1 (configuration not stated) | i
O=C(c1ccccc1)c1c(O)cc(O)cc1O[C@@H]1O[C@H](CO)[C@@H](O)[C@H](O)[C@H]1O | +
CC(C)(C)c1cc2n(n1)CC(C)(C(=O)NC1CCCCC1)N(CCCc1ccccc1)C2=O (configuration not stated) | i
COc1ccc(-c2nc(N3CCOCC3)cc3c2CN(Cc2ccccc2)C3=O)cn1 | i
SMILES | Methyltransferases
NC[C@H](O)c1ccc(O)c(O)c1 | +
CCc1cc2c(cc3n2CC(C)(C(=O)NC2CCCCC2)N(Cc2cccc(F)c2)C3=O)s1 (configuration not stated) | i
Cc1nc(Nc2ncc(C(=O)Nc3c(C)cccc3Cl)s2)cc(N2CCN(CCO)CC2)n1 | +
CC1(C)CC[C@@]2(C(=O)O[C@@H]3O[C@H](CO)[C@@H](O)[C@H](O)[C@H]3O)C(C1)C1=CCC3[C@@]4(C)CC[C@@H](O[C@@H]5O[C@H](C(=O)O)[C@@H](O[C@@H]6OC[C@@H](O)[C@H](O)[C@H]6O)[C@H](O[C@@H]6OC[C@](O)(CO)[C@H]6O)[C@H]5O)C(C)(C)C4CC[C@@]3(C)[C@]1(C)C[C@H]2O (some centres not stated) | i
Cc1cccc(CSc2nnc3n(Cc4ccccc4)c(=O)c4ccccc4n23)c1 | i
CCOC(=O)c1cc2n(n1)CC(C)(C(=O)NCCC(C)C)N(c1ccc(Cl)cc1C)C2=O (configuration not stated) | i
CCCn1c(=O)c2ccc(C(=O)NC(C)C)cc2n2c(=O)n(CC(=O)NC3CCCC3)nc12 | i
O=C(Nc1ccccc1Cl)c1cnc2ccc(C3CCNCC3)cn12 | i
COc1ccccc1CNC(=O)C1(C)Cn2nc(-c3ccccc3)cc2C(=O)N1c1cccc(F)c1 (configuration not stated) | i
CC1=C2CC3C(CCC3(C)O)C(C)(O)CC2OC1=O (configuration not stated) | +
COC(=O)c1ncn2c1C(=O)N(Cc1ccc(C)cc1)C(C)(C(=O)NC1CCCCCC1)C2 (configuration not stated) | i
CCC(C)NC(=O)c1ccc2c(=O)n(C)c3nnc(SCC(=O)Nc4ccc(C)cc4C)n3c2c1 (configuration not stated) | i
CC1CCCN1C(=O)c1cc(-c2ccc(C(F)(F)F)cc2)nc2c1cnn2C (configuration not stated) | i
CCCN1C(=O)c2c(C(=O)Nc3cccc(Cl)c3C)ncn2CC1(C)C(=O)NCc1ccc(C)cc1 (configuration not stated) | i
COCCCN1C(=O)c2ccc(-c3ccccc3)n2CC1(C)C(=O)NC1CCCCCCC1 (configuration not stated) | i
COc1ccc(CCN2C(=O)c3cc4oc(C)cc4n3CC2(C)C(=O)NC2CCCCC2)cc1OC (configuration not stated) | +
COc1ccc(CN2C(=O)c3ccc(-c4ccccc4)n3CC2(C)C(=O)NC2CCCC2)cc1 (configuration not stated) | i
CN1C(=O)c2cc(C(=O)NCCc3ccccc3)nn2CC1(C)C(=O)NCc1ccccc1 (configuration not stated) | i
CC(C)CCNC(=O)C1c2c(n(C)c3ccccc23)SCC(=O)N1c1cccc(C(F)(F)F)c1 (configuration not stated) | i
CC(C)(C)c1ccc(S(=O)(=O)/C=C/C#N)cc1 | +
COc1ccc(NC(=O)CSc2nnc3[nH]c(=O)c(C(C)(C)C)nn23)cc1OC | i
CC(C)(C)c1ccc(-c2nc3ccccc3[nH]2)cc1 | +
C=Cc1cc2oc(-c3ccc(O)c(F)c3)nc2cc1O | +
CC(=O)N1CCN(C(=O)Cc2ccc(Nc3ncc(F)c(Nc4ccc(C(=O)Nc5ccccc5Cl)cc4)n3)cc2)CC1 | i
CCCN1C(=O)c2c(C(=O)NCCc3ccc(OC)cc3OC)ncn2CC1(C)C(=O)NC1CCCC1 (configuration not stated) | i
SMILES | Methyltransferases
C=CCn1c(=O)c2ccc(C(=O)NC(C)CC)cc2n2c(=O)n(CC(N)=O)nc12 (configuration not stated) | i
CC(C)Oc1ccc(CN2C(=O)c3oc4ccccc4c3OCC2(C)C(=O)NC2CCCC2)cc1 (configuration not stated) | i
COC(=O)c1ncn2c1C(=O)N(Cc1cccc(Cl)c1)C(C)(C(=O)NC1CCCCCC1)C2 (configuration not stated) | i
CCC(C)NC(=O)c1ccc2c(=O)n(CC(C)C)c3nn(CC(=O)c4ccc(C)cc4)c(=O)n3c2c1 (configuration not stated) | i
CC1(C(=O)NC2CCCCCC2)Cn2c(ccc2-c2ccccc2)C(=O)N1Cc1ccccc1Cl (configuration not stated) | i
CCOCCCNC(=O)C1c2c(n(C)c3ccccc23)SCC(=O)N1Cc1ccccc1Cl (configuration not stated) | i
CC(C)CCn1c(=O)c2ccccc2n2c(=O)n(CC(=O)Nc3ccc4c(c3)OCO4)nc12 | i
CC1(C(=O)NC2CCCCCC2)Cn2c(ccc2-c2ccco2)C(=O)N1C1CCCCC1 (configuration not stated) | i
CCOc1ccccc1CN1C(=O)c2nc3ccccc3n2CC1(C)C(=O)NC1CCC(C)CC1 (configuration not stated) | i
OC[C@H]1O[C@@H](Oc2ccc(O)c3cccc(O)c23)[C@H](O)[C@@H](O)[C@@H]1O | +
N#C/C(=C\c1ccc(O)c(O)c1)C(=O)NCCCNC(=O)/C(C#N)=C/c1ccc(O)c(O)c1 | +!
